16 compounds from PubChem BioAssay can be followed below.

By inhibition is commonly meant the drop in the measured response relative to a control, in per cent.

Unmarked numbers belong to inactive results. How the calls were made is not given here.

Pantothenate synthetase (Mycobacterium tuberculosis (strain ATCC 25618 / H37Rv)), sequence (P9WIL5 whole entry, looked up): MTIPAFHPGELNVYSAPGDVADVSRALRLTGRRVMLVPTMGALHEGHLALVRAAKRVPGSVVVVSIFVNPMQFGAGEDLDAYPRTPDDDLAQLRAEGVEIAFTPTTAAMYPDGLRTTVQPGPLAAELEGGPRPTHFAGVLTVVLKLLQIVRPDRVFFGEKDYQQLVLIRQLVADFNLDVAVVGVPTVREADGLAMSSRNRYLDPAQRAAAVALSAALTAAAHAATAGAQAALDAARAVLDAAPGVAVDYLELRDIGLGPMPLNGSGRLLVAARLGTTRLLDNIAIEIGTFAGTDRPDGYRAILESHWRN

This test concerns the target Pantothenate synthetase (Mycobacterium tuberculosis (strain ATCC 25618 / H37Rv)) (UniProt P9WIL5). The experiment in a line: Recombinant Mtb pantothenate synthetase (PanC) inhibitors, coupled enzyme, confirmatory (AID 375).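 Further: 0% = full reaction with vehicle and 100% = no enzyme background.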 Particulars: coupled enzyme assay; at 10 µM, stronger effect = higher value.
Take `Cc1cc2cc(CN(CC3CCCO3)C(=O)c3cnccn3)c(=O)[nH]c2cc1C` (stereo unspecified): the inhibition was 4%.

For `COc1ccc(C(=O)N(Cc2ccco2)C(C(=O)NC2CCCC2)c2ccc(O)cc2)cc1OC` (stereo unspecified), the inhibition is 0%.

For `CCOC(=O)c1ccccc1NC(=O)c1cc2sccc2n1C`, the inhibition was 2%.

Consider `CCCS(=O)(=O)N1CCN(C(=O)CCC2CCCC2)CC1`, for which the inhibition was 0%.

As for `COc1cc2nc(C3CCC3)n(NC(=O)C3CCCC(OC)C3)c(=O)c2cc1OC` (stereo unspecified), the inhibition is 2%.

Consider `CC1(C)CC2CC(C)(CN2S(=O)(=O)c2ccc(N)cc2)C1` (stereo unspecified), for which the inhibition was 0%.

As to `CS(=O)(=O)N1CCCC(C(=O)NCCCN2CCc3ccccc3C2)C1` (stereo unspecified), the inhibition is 2%.

`Cc1ccc(S(=O)(=O)C2(C(=O)N3CCCCCC3)CC2)cc1`: the inhibition is 0%.

Consider `COc1ccc(C/C(N)=N/n2cnnc2)cc1Cl`, for which the inhibition is 0%.

Take `CC1CCCN(S(=O)(=O)c2coc(C(N)=O)c2)C1` (stereo unspecified): the inhibition is 0%.

Regarding `CN=C1CC(C)(C)CC(=O)/C1=C(/O)CCC(=O)NC`, the inhibition was 0%.

As to `Cc1ccc(S(=O)(=O)NCCSc2nnnn2-c2ccc(C(N)=O)cc2)cc1`, the inhibition was 0%.

Turning to `COc1ccccc1NC(=O)N(Cc1ccco1)Cc1cc2c(C)ccc(C)c2[nH]c1=O`, the inhibition is 0%.

As for `CCOC(=O)c1ccc2nc(NC(NC(C)=O)(C(=O)OC)C(F)(F)F)sc2c1` (stereo unspecified), the inhibition is 2%.

Take `CCOc1ccc(NC(=O)CSc2nnc(COc3c(C)cccc3C)o2)cc1`: the inhibition is 1%.

Turning to `N#CCCCN1C(=O)C(O)(CC(=O)c2ccc3c(c2)OCCO3)c2ccccc21` (stereo unspecified), the inhibition was 0%.
